According to PubChem BioAssay (NCATS):
Records with an inconclusive call do not appear. Calls of active or inactive are those of the source. Non-standard residues stand in square brackets, D forms with d. Residues, ends and D or L forms follow the SMILES beside them. *: point of attachment. Nva = CCC[C@H](N)C(=O)O; Cbz = O=C(OCc1ccccc1)*

Assay: qHTS for identification of novel therapeutic agents for treatment of microphthalmiaassociated transcription factor (MiT) renal cell carcinoma (RCC) (AID 1963991)
Conditions: CellTiter-Glo, 48 h; for Potency: active = Z-AUC below -0.8 in all three lines; for z-score: stronger effect = lower value
Excerpt: PI: Marston Linehan Ph.D.
Urologic Oncology Branch, Center for Cancer Research (CCR)
National Cancer Institute (NCI), National Institute of Health (NIH), Bethesda, Maryland
MiT-Renal Cell Carcinoma (RCC) is characterized by genomic translocations involving microphthalmia-associated transcription factor (MiT) family members TFE3, TFEB, or MITF. MiT-RCC represents a specific subtype of sporadic RCC that is predominantly seen in young patients and can present with heterogeneous histological features making diagnosis challenging. Moreover, the disease biology of this aggressive cancer is poorly understood and there is no accepted standard of care therapy for patients with advanced disease. Tumor-derived cell lines have been established from human TFE3-RCC providing useful models for preclinical studies. TFE3-RCC tumor derived cell lines and their tissues of origin were characterized by IHC and gene expression analyses. An unbiased high-throughput drug screen was performed to identify novel therapeutic agents for treatment of MiT-RCC. Potential therapeutic candidates were validated in in vitro and in vivo preclinical studies. Mechanistic assays were conducted to confirm the on-target effects of drugs. The results of a high-throughput small molecule drug screen utilizing three TFE3-RCC tumor-derived cell lines identified five classes of agents with potential pharmacological efficacy, including inhibitors of phosphoinositide-3-kinase (PI3K) and mechanistic target of rapamycin (mTOR), and several additional agents, including the transcription inhibitor Mithramycin A. Upregulation of the cell surface marker GPNMB, a specific MiT transcriptional target, was confirmed in TFE3-RCC and evaluated as a therapeutic target using the GPNMB-targeted antibody-drug conjugate CDX-011. […] The results of the high-throughput drug screen and validation studies in TFE3-RCC tumor-derived cell lines have provided in vitro and in vivo preclinical data supporting the efficacy of the PI3K/mTOR inhibitor.
SEQUENCE No. (e.g., 1, 2, 3, etc.); […] (e.g., Cells, Incubation, Reagent, etc.); VALUE; DESCRIPTION.
1; Cells; 3 uL; white, solid-bottom Grenier assay plate.
2; Compounds; 23 nL; Kalypsis pin-tool (Wako USA).
3; Incubation; 48 hr; 37 C, 5% CO2, 95% humidity.
4; Reagent; 3 uL; CellTiter-Glo reagent (Promega).
5; Incubation; 15 min; room temperature.
6; Detection; Luminescence; ViewLux plate reader (PerkinElmer).
NOTES (numbers refer to Sequence numbers above)
1. Quantitative high-throughput screening (qHTS) of 1912 pharmacologically defined small molecule compounds was conducted on three TFE3-fusion cell lines bearing three different fusion partners (UOK109, UOK124, UOK145). Briefly, 500 cells in complete growth media were plated into white, solid-bottom, 1536-well tissue culture treated plates (Grenier Cat. 789173-F) using a Multidrop Combi cassette dispenser.
2. Twenty-three nanoliter of 1912 pharmacologically defined small molecule compounds of the NCATS Mechanism Interrogation PlatE (MIPE) version 4.0 were added to each assay plate using a Pintool Dispenser (Wako) equipped with 1536 pin head.
3. Plates were covered with stainless steel gasketed lids and incubated for 48 hours at standard cell culture conditions.
4. Viability was assessed by adding 3uL of CellTiter-Glo detection reagent (Promega).
5. Plates were covered with gasket lids and incubated for 15 minutes at room temperature.
6. Luminescence was measured on a ViewLux plate reader (PerkinElmer). Post-screen data processing used DMSO controls as 100% viability and empty wells as 0% viability and dose response curve fitting was done for all 11 concentrations for each compound.

[1] = TFE3-RCC UOK109 viability, measured here: UOK109 Z-AUC
[2] = TFE3-RCC viability, measured here: UOK124 Z-AUC
[3] = TFE3-RCC viability, measured here: UOK145 Z-AUC
Potency means the concentration at half of the fitted maximal effect.

SMILES | Potency (TFE3-RCC UOK109 viability) | z-score [1] | z-score [2] | z-score [3]
CC(=O)N1CCN(c2ccc(OCc3nn(C)c(C)c3-c3cccc4c(CCCOc5cccc6ccccc56)c(C(=O)O)n(Cc5cccnc5)c34)cc2)CC1 | 935 nM (active) | -1.06 | -1.35 | -1.45
N#Cc1c(NC(=O)c2cccc3ccccc23)sc2c1CCCC2 | 833 nM (active) | -1.37 | -1.52 | -1.31
CCC[C@@H](C=O)NC(=O)[C@H](CC(C)C)NC(=O)[C@H](CC(C)C)NC(=O)OCc1ccccc1 (Cbz-Leu-Leu-[Nva]-aldehyde) | 4180 nM (active) | -1.03 | -2.77 | -1.34
COc1ccc(S(=O)(=O)Nc2cccnc2Nc2ccc(O)cc2)cc1 | 132 nM (active) | -0.858 | -1.8 | -1.74
O=C(C=Cc1ccc(CN(CCO)CCc2c[nH]c3ccccc23)cc1)NO | 590 nM (active) | -1.47 | -3.24 | -1.37
C=C[C@@H]1CN2CCC1C[C@H]2[C@H](O)c1ccnc2ccc(OC)cc12 (stereo partly specified) |  | 0.232 | 0.335 | 0.288
N[C@H]1CN(c2c(F)cc3c(=O)c(C(=O)O)cn(C4C[C@@H]4F)c3c2Cl)CC12CC2 (stereo partly specified) |  | 0.717 | 1.4 | -0.145
CCCCCCCN(CC)CCCC(O)c1ccc(NS(C)(=O)=O)cc1 (stereo unspecified) |  | 0.349 | -0.246 | 0.649
CC(Oc1ccc(O)cc1)(P(=O)(O)O)P(=O)(O)O |  | 0.171 | 0.237 | 0.233
CC[C@H](CC[C@@H](C)[C@H]1CC[C@H]2[C@@H]3CC=C4C[C@@H](O)CC[C@]4(C)[C@@H]3CC[C@]12C)C(C)C |  | 0.368 | 0.916 | 0.197
CON=C(C(=O)N[C@@H]1C(=O)N2C(C(=O)O)=C(Cn3ccc(=N)n3CCO)CS[C@H]12)c1csc(N)n1 |  | 1.44 | 0.0348 | 0.881
O=C(O)[C@H](CC(=O)N1C[C@@H]2CCCC[C@H]2C1)Cc1ccccc1 |  | 0.946 | 0.446 | 0.344
